A350 autofl – compounds fluorescent in Alexa 350 spectral region; 59,000 tested, 11% active; max dye-equivalent concentration, M; AID 590; Compound autofluorescence, 340/450 nm, Alexa 350 dye-equivalents; stronger effect = higher value; in the data active = max dye-equivalent concentration above about 10 nM; inconclusive = mostly about 1.1 nM to 9.6 nM
AID923 – qHTS Assay for Allosteric/Competitive Inhibitors of Caspase-1: Spectroscopic Profiling in AFC Spectral Region; compound fluorescence, AFC spectral region (405/520 nm); Potency, µM (doses to about 57.5 µM), hits mostly activators; 75,000 tested, 1.1% active; AID 923, 2007
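Baseline compound fluorescence (AFC region, 405 nm ex/520 nm em) taken from the intercept of kinetic reads with 50 nM caspase-1 and 5 uM Ac-WEHD-AFC; normalized to an on-plate AFC standard curve; compounds titrated up to 57 uM.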
Bst PK mod – alters activity of Bacillus stearothermophilus pyruvate kinase | Potency, µM | purified pyruvate kinase, luminescence ATP production; ribose 5-phosphate activator present at AC10 | 51,000 tested, 1.2% active; in the data active = potency below about 11 µM; inconclusive = mostly about 12 µM to 25 µM;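 the screen sought inhibitors and activators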
4MU fluor – compound fluoresces in the 4-MU spectral region; AID 589; 59,000 tested, 11% active; max dye-equivalent concentration, M; compound autofluorescence, 340/450 nm, 4-MU equivalents; stronger effect = higher value; in the data active = max dye-equivalent concentration above about 10 nM; inconclusive = mostly about 1.1 nM to 9.6 nM
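Intrinsic fluorescence at 340/450 nm (ex/em) was read after 15 min at room temperature in pH 8.0, 100 mM Tris. Each compound concentration expressed as 4-MU-equivalent concentration from a six-point 4-MU standard series on each plate.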
HADH2 inh – blocks human hydroxyacyl-CoA dehydrogenase type II | Q99714 | recombinant HADH2, NADH fluorescence, beta-hydroxybutyryl-CoA | Potency, µM (top dose mostly 57.1 µM), actives largely listed as inhibitors | 73,000 tested, 3.4% active | AID 886; also: nearly all actives have a fitted effect of over 60% in size
Target sequence (Q99714 whole entry, looked up, one chain of several): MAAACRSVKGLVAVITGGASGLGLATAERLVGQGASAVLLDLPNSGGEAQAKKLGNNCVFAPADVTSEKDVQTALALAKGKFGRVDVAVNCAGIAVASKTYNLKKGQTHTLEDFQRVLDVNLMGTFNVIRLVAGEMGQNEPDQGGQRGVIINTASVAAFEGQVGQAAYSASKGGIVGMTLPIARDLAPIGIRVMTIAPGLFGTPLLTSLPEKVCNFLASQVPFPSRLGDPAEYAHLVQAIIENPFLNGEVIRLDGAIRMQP
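20 nM HADH2 + cpd, 15 min RT; add 1 mM NAD+/90 uM beta-hydroxybutyryl-CoA; kinetic fluorescence 360/450 nm, 4 min. Tris-HCl pH 9.0, 0.01% Tween-20.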
HSD17B inh – HSD17B dehydrogenase inhibition. Q99714. recombinant HSD17B10, NADH fluorescence kinetic. Potency, µM (top dose mostly 57.1 µM), actives largely listed as inhibitors. 75,000 tested, 7.6% active. AID 893;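 also: the protocol describes HADH2 (HSD17B10) and not the HSD17B4 of the title; nearly all actives have a fitted effect of over 70% in size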
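Activity followed as NADH fluorescence increase (ex 360, em 450 nm) every 30 seconds for 4 min, using final 90 uM beta-hydroxybutyryl CoA and 1 mM NAD+. Recombinant His-tagged enzyme, 20 nM, pH 9.0 Tris buffer, 15 min compound preincubation.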
Numbers stand for hits; i = inactive; ? = inconclusive; nt = no result shown; [ ] = another dose, or the depositor's remark. The list is not random: actives were taken first. Their share in the collection is about 13%. Unless noted, calls follow the shape of the dose curve; as a rule, active = well fitted curve in the direction sought with a large enough effect; inconclusive = small, poorly fitted or top-dose-only effect, or another doubt; inactive = no such curve, though single readings can be large; an effect the other way counts as inactive or inconclusive.

SMILES	A350 autofl	AID923	Bst PK mod	4MU fluor	HADH2 inh	HSD17B inh
CC1(C)Cc2ccccc2-c2c1c(=O)n(-c1ccccc1)c1nnnn21	i	nt	i	i	nt	nt
O=C(c1csnn1)N1CCC2(CCCN(c3ccccc3)C2)CC1	4.6e-08M	i	nt	3.8e-08M	i	i
COc1cc(OC)c(C2C3=C(CCCC3=O)Nc3nc4ccccc4n32)cc1OC (centres undefined)	?	i	i	?	i	i
O=C(Nc1nc(-c2nc3ccccc3s2)cs1)C1COc2ccccc2O1 (centres undefined)	nt	i	nt	nt	i	32µM
CCSc1nc2n(n1)C(c1cccc(F)c1)C1=C(CCCC1=O)N2 (centres undefined)	7.7e-08M	i	i	6.3e-08M	?	?
CCC1(C)Cc2c(sc3nc(SCC(=O)O)[nH]c(=O)c23)CO1 (centres undefined)	1.7e-08M	i	i	1.7e-08M	i	?
COCCn1c(C)cc(C(=O)CSc2nc3ccccc3c(=O)[nH]2)c1C	i	i	i	i	i	?
CCCCN1CC(O)=C(c2nc3ccccc3[nH]2)C1=N	1.6e-07M	i	i	1.6e-07M	i	i
CN(CC(=O)N1CCCc2c1c(=O)oc1ccc(O)cc21)Cc1ccccc1	?	i	i	?	i	i
COc1ccc(C2C3=C(CCCC3=O)Nc3nc(C(F)(F)F)nn32)cc1OC (centres undefined)	7.2e-08M	i	i	8e-08M	i	25µM
Cc1ccc(S(=O)(=O)O)cc1C	nt	i	nt	nt	i	i
Nc1nc(-c2cccnc2)nn1C(=O)c1ccco1	i	i	i	i	i	i
O=C1CCCC2=C1C(c1ccncc1)c1c(nc(SCc3ccccc3)[nH]c1=O)N2 (centres undefined)	1.5e-07M	i	i	1.4e-07M	i	?
COc1ccccc1N1CC(O)=C(c2nc3ccccc3c(=O)[nH]2)C1=N	1.1e-08M	i	nt	?	i	32µM
CN(C)c1ccc(-c2cncnc2-n2ccnc2)cc1	4.8e-08M	i	nt	4.1e-08M	i	?
CCN(C(=O)CN1CCN(c2ccc(OC)cc2)CC1)c1c(N)n(Cc2ccccc2)c(=O)[nH]c1=O	1.3e-08M	i	i	?	i	i
CC(=O)Oc1ccc(/C=C/C(=O)CC2OC(Oc3cc(OC(C)=O)c4c(c3)O[C@@H](c3ccc(OC(C)=O)cc3)CC4=O)C(OC(C)=O)C(OC(C)=O)C2OC(C)=O)cc1 (some centres undefined)	nt	i	nt	nt	nt	i
O=C1OC(Nc2ccc3c(c2)OCO3)c2ccccc21 (centres undefined)	i	i	i	i	25µM	i
COCCN1CC(O)=C(c2nc3ccccc3c(=O)[nH]2)C1=N	?	i	nt	1e-08M	i	25µM
CCC1(C)Cc2c(sc3nc4n(c(=O)c23)CCS4)CO1 (centres undefined)	?	nt	i	i	nt	nt
O=c1[nH]c(NCCCO)nc2c1C1(CCCC1)Cc1ccccc1-2	nt	i	nt	nt	?	3.2µM
CCCOc1ccc2oc(=O)c3c(c2c1)CCCN3C(=O)CN1CCN(c2ncccn2)CC1	5.7e-08M	i	i	5.1e-08M	i	i
COc1cccc(C2C3=C(CCCC3=O)Nc3nc4ccccc4n32)c1OC (centres undefined)	3.3e-07M	i	i	3.9e-07M	13µM	3.2µM
CCOc1ccccc1N1CC(O)=C(c2nc3ccccc3s2)C1=N	i	i	i	i	?	?
O=C(Nc1ccncc1)C1COc2ccccc2O1 (centres undefined)	i	i	i	i	i	i
SMILES	A350 autofl	AID923	Bst PK mod	4MU fluor	HADH2 inh	HSD17B inh
CN(CCc1ccccn1)c1ccc2c(c1)C(=O)c1ccccc1-2	i	i[11.5 µM]	nt	i	i[11.4 µM]	i[11.4 µM]
COc1ccc(C2C3=C(CCCC3=O)Nc3nc(C(F)(F)F)nn32)c(OC)c1OC (centres undefined)	2.5e-08M	i	i	2.8e-08M	i	?
CN(C)Cc1nc2c(c(=O)[nH]1)C1(CCCCC1)Cc1ccccc1-2	i	i	i	i	i	i
CCC(=O)N1c2ccccc2NC2=C(C(=O)CCC2)C1c1ccc(N(C)C)cc1 (centres undefined)	i	i	i	i	i	i
CC1CCN(CCC(=O)N2CCCc3c2c(=O)oc2ccc(O)cc32)CC1	?	i	i	?	i	i
O=C(CN1CCCC1)N1CCCc2c1c(=O)oc1ccc(OCc3ccccc3)cc21	8.3e-08M	i	nt	9e-08M	i	25µM
Cc1ccc(C)o1	nt	i	nt	nt	i	i
CCC1(C)Cc2c(sc3nc(NC)n(C)c(=O)c23)CO1 (centres undefined)	?	i	i	1.8e-08M	i	?
COc1ccc(C2C3=C(Nc4ncnn42)c2ccccc2CC3)cc1OC (centres undefined)	?	i	i	?	?	i
O=c1c2c(nc3n1CCCCC3)-c1ccccc1CC21CCCC1	i	i	i	i	i	i
CCCOc1ccc2oc(=O)c3c(c2c1)CCCN3C(=O)CN1CCCC(C(=O)OCC)C1 (centres undefined)	4.3e-08M	i	i	3.7e-08M	i	?
O=C(c1csnn1)N1CCC2(CCCN(c3ccccn3)C2)CC1	i	i	nt	i	i	?
CCSc1nc2c(c(=O)[nH]1)C(c1ccccn1)C1=C(CC(C)(C)CC1=O)N2 (centres undefined)	2.1e-06M	i	i	1.8e-06M	i	32µM
CC(=O)OCC(=O)[C@@]1(OC(C)=O)[C@H](C)C[C@H]2[C@@H]3C[C@H](F)C4=CC(=O)C=C[C@@]4(C)[C@]3(F)[C@H](O)C[C@@]21C	i	i	nt	i	i	i
O=C(c1csnn1)N1CCC2(CC1)CN(c1ccccn1)C2	i	i	nt	i	i	32µM
CCOc1ccc(C2C3=C(CCCC3=O)Nc3nc(C(F)(F)F)nn32)cc1OC (centres undefined)	6.8e-08M	i	i	7.5e-08M	?	25µM
O=C(c1ccco1)N1CCN(CC(O)Cn2c3ccccc3c3ccccc32)CC1 (centres undefined)	i	i	i	i	i	i
O=C(O)/C=C\C(=O)Nc1ccc2c(c1)-c1ccccc1C2	i	i[11.5 µM]	nt	i	i[11.4 µM]	?
N=C1C(c2nc3ccccc3c(=O)[nH]2)=C(O)CN1CCO	?	i	nt	?	i	3.2µM
Cc1cc([N+](=O)[O-])c(C)c(Br)c1C	i	i[11.5 µM]	nt	i	i[11.4 µM]	i[11.4 µM]
N=C1C(c2nc3ccccc3c(=O)[nH]2)=C(O)CN1CCc1ccccc1	nt	i	nt	nt	i	32µM
Cn1c(NCCO)nc2c(c1=O)C1(CCCCC1)Cc1ccccc1-2	nt	i	nt	nt	32µM	32µM
Cc1ccc(C2C3=C(CCCC3=O)Nc3nc(SCC(=O)NCc4ccco4)[nH]c(=O)c32)cc1 (centres undefined)	3.9e-07M	i	i	3.6e-07M	?	20µM
O=C(NC1=NCCS1)C1COc2ccccc2O1 (centres undefined)	?	i	4.3	?	i	i

Compound activity deposited in PubChem by National Center for Advancing Translational Sciences (NCATS).
